Measurements published in the supplement of paper PMC13380429.

Tested on: Vero E6 infected with SARS-CoV-2
Experiment: inhibition of SARS-CoV-2 cytopathic effect; higher = more antiviral protection, active = above 15
Settings: 48 h

Measured: inhibition of SARS-CoV-2 cytopathic effect

CNC(=O)O[C@H]1COc2ccc(N3CCN(C4COC4)CC3)cc2[C@@H]1NC(=O)c1ccc(F)cc1
inactive: 1 nM 1.12% | 8.33 nM -0.75% | 100 nM -1.06% | 833.33 nM 0.34% | 10000 nM 1.4%

COC(=O)c1ccc(N2CCN(C)CC2)c(NC(=O)c2cccc(OC)c2)c1
inactive: 1 nM 6.88% | 8.33 nM 6.06% | 100 nM -2.23% | 833.33 nM -3.85% | 10000 nM 1.03%

COc1cc(C(=O)OCCCN2CCCN(CCCOC(=O)c3cc(OC)c(OC)c(OC)c3)CC2)cc(OC)c1OC [dilazep]
inactive: 1 nM 0.92% | 8.33 nM 1.04% | 100 nM -0.17% | 833.33 nM -1.09% | 10000 nM 4.8%

COc1cc(C[C@@H]2NCCc3cc(O)c(O)cc32)cc(OC)c1OC [trimethoquinol]
inactive: 1 nM 0.9% | 8.33 nM 0.73% | 100 nM 1.88% | 833.33 nM 0.62% | 10000 nM -5.45%

CO[C@@H]1[C@@H](OC(N)=O)[C@@H](O)[C@H](Oc2ccc3c(O)c(NC(=O)c4ccc(O)c(CC=C(C)C)c4)c(=O)oc3c2C)OC1(C)C [novobiocin]
inactive: 1 nM -2.55% | 8.33 nM -2.69% | 100 nM 2.34% | 833.33 nM 0.52% | 10000 nM 0.14%

Cc1ccc(NC(=O)Nc2cc(C(F)(F)F)ccc2F)cc1Nc1ccc2c(c1)NC(=O)/C2=C\c1ccc[nH]1
inactive: 1 nM 5.12% | 8.33 nM 5.28% | 100 nM 5.34% | 833.33 nM 7.91% | 10000 nM 4.87%

NCC1CC(=O)N(Cc2ccccc2)C1 (stereo not given) [nebracetam]
inactive: 1 nM 2.53% | 8.33 nM 1.25% | 100 nM 1.38% | 833.33 nM 1.16% | 10000 nM 0.26%

C[C@]12CC[C@H](O)C[C@H]1CC[C@@H]1[C@@H]2CC[C@]2(C)[C@@](O)(c3ccoc3)CC[C@]12O [rostafuroxine]
inactive: 1 nM 3.43% | 8.33 nM -0.48% | 100 nM 1.69% | 833.33 nM -1.79% | 10000 nM -1.77%

CC1(C)OC(=O)NC1=O [dimethadione]
inactive: 1 nM -1.41% | 8.33 nM -1.5% | 100 nM 0.11% | 833.33 nM 0.78% | 10000 nM 0.15%

Cc1c(I)c(=O)n(-c2ccccc2)n1C [iodoantipyrine]
inactive: 1 nM -0.48% | 8.33 nM -2.57% | 100 nM -0.75% | 833.33 nM -0.95% | 10000 nM 1.55%

CC(C)Cc1ccc([C@@H](C)C(=O)NS(C)(=O)=O)cc1 [reparixin]
inactive: 1 nM 2.11% | 8.33 nM 3.05% | 100 nM 3.66% | 833.33 nM 0.65% | 10000 nM 4.19%

OC[C@H]1O[C@H](O[C@H]2O[C@H](CO)[C@@H](O)[C@H](O)[C@H]2O)[C@H](O)[C@@H](O)[C@@H]1O [cabaletta]
inactive: 1 nM 1.34% | 8.33 nM 3.4% | 100 nM 5.33% | 833.33 nM 3.33% | 10000 nM 0.76%

CN(C)CCN(Cc1cccs1)c1ccccn1 [methapyrilene]
inactive: 1 nM -0.83% | 8.33 nM -2.49% | 100 nM -1.39% | 833.33 nM -3.33% | 10000 nM -1.68%

O=C(OCCOCCO)c1ccccc1Nc1cccc(C(F)(F)F)c1 [etofenamate]
inactive: 1 nM 1.16% | 8.33 nM -1.53% | 100 nM 0.55% | 833.33 nM -0.46% | 10000 nM -2.39%

Cc1cn([C@@H]2C[C@@H](O)[C@H](CO)O2)c(=O)[nH]c1=O [telbivudine]
inactive: 1 nM 1% | 8.33 nM -1.65% | 100 nM -1.15% | 833.33 nM -0.26% | 10000 nM 2.12%

Cc1oc(-c2ccccc2)nc1CCOc1ccc(CC2SC(=O)NC2=O)c2sccc12 (stereo not given) [edaglitazone]
inactive: 1 nM 0.32% | 8.33 nM 0.98% | 100 nM 0.63% | 833.33 nM 1.32% | 10000 nM 2.31%
